Compound activity: PubChem, National Center for Advancing Translational Sciences (NCATS)
An excerpt weighted towards active compounds, which were near 12% of everything screened.
Pf growth 48h – Primary qHTS for delayed death inhibitors of the malarial parasite plastid, 48 hour incubation. AID 504832, 2011. P. falciparum luciferase growth in erythrocytes, 48 h. 5.9% of 310,000 active. Potency, µM (titrated, usually from 28.7 µM), for the others: top-dose activity change, negative = inhibition, hits mostly inhibitors; note: % is set by controls: 0 for no effect and ±100 for the full control effect
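Erythrocytes infected with P. falciparum carrying an integrated firefly luciferase reporter (2% hematocrit, 0.1% parasitemia final) were exposed to compounds in RPMI 1640 with 0.5% Albumax at 37 C, 5% CO2. Growth inhibition was scored as reduced luminescence.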
Sm TGR block – qHTS Assay for the Inhibitors of Schistosoma Mansoni Peroxiredoxins; Schistosoma mansoni thioredoxin glutathione reductase (TGR), Q962Y6; purified TGR, DTNB reduction, TNB absorbance 405 nm; Potency, µM (doses to about 114 µM), inactives show at the highest dose activity change, negative = inhibition, actives largely listed as inhibitors; 3% of 360,000 active; note: % is set by controls: 0 for no effect and ±100 for the full control effect; nearly all actives have a fitted effect of over 60% in size
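Kinetic colorimetric format: TGR-catalysed, NADPH-driven DTNB reduction monitored via TNB absorbance. Enzyme dispensed at 20 nM; compound exposure 15 min at room temperature before reaction start.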
Pf growth 96h – Primary qHTS for delayed death inhibitors of the malarial parasite plastid, 96 hour incubation. P. falciparum luciferase reporter growth, 96 h. Potency, µM (titrated, usually from 28.7 µM), inactives show at the top dose activity change, negative = inhibition, actives largely listed as inhibitors. 6.9% of 320,000 active; note: % is set by controls: 0 for no effect and ±100 for the full control effect
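P. falciparum expressing integrated firefly luciferase grown in erythrocytes (2% hematocrit, 0.05% parasitemia final) with compounds for 96 hours at 37 C, 5% CO2. Growth inhibition read as loss of luminescence after adding luciferase detection reagent.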
SARS PLpro yeast – qHTS of Yeast-based Assay for SARS-CoV PLP. 0.19% of 330,000 active. Potency, µM (top dose mostly 32.9 µM), for the others: at the highest dose activity, positive = growth rescue, usual class: activators. S. cerevisiae expressing SARS-CoV PLpro, growth rescue; calls by dose curve; note: 0% is about no effect; nearly all actives have a fitted effect of over 55% in size
* marks the source's active call; other numbers are inactive results; u = inconclusive; x = no result shown. Unless noted, calls come from the whole dose curve; as a rule, active = well fitted curve in the direction sought with a large enough effect; inconclusive = small, poorly fitted or top-dose-only effect, or another doubt; inactive = no such curve, though single readings can be large; an effect the other way counts as inactive or inconclusive. Potency is the fitted concentration of half-maximal effect.

SMILES	Pf growth 48h	Sm TGR block	Pf growth 96h	SARS PLpro yeast
COc1cccc(-c2cc3nc(-c4ccccc4)cc(N4CCC5(CC4)OCCO5)n3n2)c1	13.1µM*	-23.4%	-11.6%	-20.2%
N/C(=N\OC(=O)C12CC3CC(CC(C3)C1)C2)c1ccncc1	10.4µM*	-1.0%	u	4.2%
COc1ccc(CN(C)C(=O)Cn2cnc3c(NCc4ccccc4)ncnc32)cc1OC	x	x	x	26.7%
CCOc1ccccc1C(=O)Nc1ccc(S(=O)(=O)Nc2ncccn2)cc1	x	0.2%	x	x
Cc1ccc(NC(=S)NNS(=O)(=O)c2ccc3ccccc3c2)cc1Cl	22.5%	-0.5%	-25.0%	-2.8%
COc1cc(NC(=O)COc2cc(O)c3c(c2)OC(C)(C)CC3=O)cc(OC)c1OC	u	-12.5%	4.15µM*	1.4%
Cc1c(NS(=O)(=O)c2ccc3c(c2)NC(=O)CC(=O)N3)cccc1[N+](=O)[O-]	11.6%	6.3%	14.7µM*	-0.9%
CCOc1ccc(CC(=O)Nc2ccc3nc(N4CCCCC4)cc(C)c3c2)cc1OCC	x	-15.2%	x	x
O=C(OCc1ccc(Br)cc1)c1cccc(S(=O)(=O)N2CCCC2)c1	u	4.0%	10.4µM*	0.4%
CC(=O)[C@@H]1[C@@H]2C(=O)N(C3CCCCC3)C(=O)[C@@H]2C2c3ccccc3C=CN21 (some centres undefined)	u	25.1µM*	u	-2.5%
O=C(c1cccnc1)N1CCN(Cc2ccc3c(c2)OCO3)CC1	12.3%	0.2%	4.15µM*	4.7%
CC(C)(C)OC(=O)N1CCC(c2c(C(=O)N3CCC(c4ccccc4)C3)cnn2-c2ccc(Cl)cc2)CC1 (centres undefined)	x	-1.9%	x	x
Cc1[nH]c2ccccc2c(=O)c1SC(F)(F)C(F)C(F)(F)F (centres undefined)	0.828µM*	6.4%	3.29µM*	-27.5%
c1ccc2c(N3CCOCC3)nc(-c3ccncc3)nc2c1	9.28µM*	-27.6%	-13.9%	-18.9%
CC(CCc1ccccc1)NCc1ccncc1 (centres undefined)	1.4%	0.8%	-13.8%	2.0%
COCCn1c(SC(C)C(=O)NCC2CCCO2)nc2scc(-c3ccc(F)cc3)c2c1=O (centres undefined)	13.1µM*	-2.4%	u	-4.5%
COc1ccc(-n2c(=O)c3c(C)c(C)sc3n(CC(=O)NCc3ccc(C)cc3)c2=O)c(OC)c1	x	2.5%	x	x
O=C(Nc1nncs1)C1CC(=O)N(CCc2ccc(F)cc2)C1 (centres undefined)	7.3%	84.6%	0.0%	2.3%
CC(C)N1CCc2c(sc(NC(=O)c3ccc([N+](=O)[O-])o3)c2C(N)=O)C1	13.1µM*	-17.3%	4.65µM*	0.8%
Cc1ccc2nc(N(CCN3CCOCC3)C(=O)CCS(=O)(=O)c3ccccc3)sc2c1	79.7%	-21.2%	110.2%	-2.0%
CCCc1nc(SCc2cccnc2)c2c(=O)n(C)c(=O)n(C)c2n1	13.1µM*	2.1%	u	-4.4%
CN(C)CCCNc1nc2sc3c(c2c(=O)n1CCc1ccccc1)CCCCC3	6.57µM*	-0.4%	4.15µM*	0.3%
O=C(CN1CCN(CC(=O)Nc2ccccc2Cc2ccccc2)CC1)Nc1ccccc1Cl	u	1.0%	13.1µM*	-0.6%
CC(=O)Nc1ccc(N2C(=O)CSC2c2ccc([N+](=O)[O-])cc2)cc1 (centres undefined)	-2.6%	-8.8%	10.0%	0.3%
O=C(O)c1cc(N=Nc2c(O)ccc3ccccc23)cc(C(=O)O)c1	u	-33.2%	u	-0.3%
SMILES	Pf growth 48h	Sm TGR block	Pf growth 96h	SARS PLpro yeast
CN(C)c1ccc(CNS(=O)(=O)c2ccc(-c3cc(C(F)(F)F)on3)s2)cc1	x	-0.2%	x	x
Cc1cc(C)cc(NC(=O)c2cc(S(=O)(=O)N3CCCCCC3)cn2C)c1	x	0.4%	x	x
CNCCCc1ccccc1	14.5%	-21.3%	162.0%	1.0%
Cc1c(O)c(=O)ccn1Cc1ccccc1	-20.9%	0.3%	u	10µM*
O=C(Cn1cnc2c(nnn2Cc2ccccc2)c1=O)N1CCCc2ccccc21	u	4.8%	11.7µM*	6.7%
CC(C)C[C@H](NC(=O)c1nc[nH]c1C(=O)NCC(=O)OC(C)(C)C)C(=O)OCc1ccccc1	u	-7.2%	-98.3%	0.9%
CCCCOc1ccc(C(=O)NCC2(c3ccccc3)CCOCC2)cc1	u	12.3%	10.4µM*	-8.5%
